# According to PubChem BioAssay (NCATS):
# Inconclusive results are not listed. A call without a number means that no potency is given here. Unmarked numbers belong to inactive results. Calls of active or inactive are those of the source. Unless noted, calls follow the shape of the dose curve; as a rule, active = well fitted curve in the direction sought with a large enough effect; inconclusive = small, poorly fitted or top-dose-only effect, or another doubt; inactive = no such curve, though single readings can be large; an effect the other way counts as inactive or inconclusive.
# Columns and labels:
# [1] = Primary qHTS for small molecule stabilizers of the endoplasmic reticulum resident proteome: Secreted ER Calcium Modulated Protein (SERCaMP) assay (AID 1508630)
# Procedure, shortened: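 GLuc-SERCaMP-expressing SH-SY5Y cells, pretreated 16 h with compound, are challenged with thapsigargin to empty ER calcium stores; after 4 h, coelenterazine is added directly to the medium and luminescence is imaged.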
# [2] = molecular target: Cytochrome P450 2D6 (Homo sapiens) (UniProt P10635); assay: Cytochrome P450 family 2 subfamily D member 6 (CYP2D6) small molecule antagonists: luciferase biochemical (cell-free) qHTS assay (AID 1645840; active = well fitted curve in the direction sought with a large enough effect in the repeat runs; an effect the other way counts as inactive or inconclusive; also: nearly all actives have a fitted effect of over 55% in size; also: potency is read from the fitted curve at half-maximal effect)
# Sequence of Cytochrome P450 2D6 (Homo sapiens) (P10635 whole entry, looked up): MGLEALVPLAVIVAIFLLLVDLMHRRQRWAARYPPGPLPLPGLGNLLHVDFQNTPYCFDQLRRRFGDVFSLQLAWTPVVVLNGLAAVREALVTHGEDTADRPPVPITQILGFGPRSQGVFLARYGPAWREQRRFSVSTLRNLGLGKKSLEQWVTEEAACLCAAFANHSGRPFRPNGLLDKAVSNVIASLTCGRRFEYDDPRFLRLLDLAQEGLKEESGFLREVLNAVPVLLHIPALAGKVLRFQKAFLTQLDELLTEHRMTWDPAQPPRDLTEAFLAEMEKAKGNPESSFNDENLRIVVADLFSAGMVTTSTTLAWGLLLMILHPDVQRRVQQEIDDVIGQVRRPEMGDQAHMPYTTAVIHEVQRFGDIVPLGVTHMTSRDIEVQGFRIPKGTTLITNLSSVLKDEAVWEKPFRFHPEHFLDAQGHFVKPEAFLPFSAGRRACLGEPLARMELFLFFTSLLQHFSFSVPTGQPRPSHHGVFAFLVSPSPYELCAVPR
# Procedure, shortened: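 P450-Glo luminescent screen: recombinant CYP2D6 enzyme–proluciferin substrate mix preincubated with compound 10 min at room temperature, then NADPH regeneration added for 1 h at room temperature. Detection reagent added for 20 min; luciferin light read as relative luminescence units.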
# [3] = molecular target: Cytochrome P450 3A4 (Homo sapiens) (UniProt P08684); assay: Cytochrome P450 family 3 subfamily A member 4 (CYP3A4) small molecule antagonists: luciferase qHTS assay (AID 1645841; active = well fitted curve in the direction sought with a large enough effect in the repeat runs; an effect the other way counts as inactive or inconclusive; also: nearly all actives have a fitted effect of over 45% in size)
# Sequence of Cytochrome P450 3A4 (Homo sapiens) (P08684 whole entry, looked up): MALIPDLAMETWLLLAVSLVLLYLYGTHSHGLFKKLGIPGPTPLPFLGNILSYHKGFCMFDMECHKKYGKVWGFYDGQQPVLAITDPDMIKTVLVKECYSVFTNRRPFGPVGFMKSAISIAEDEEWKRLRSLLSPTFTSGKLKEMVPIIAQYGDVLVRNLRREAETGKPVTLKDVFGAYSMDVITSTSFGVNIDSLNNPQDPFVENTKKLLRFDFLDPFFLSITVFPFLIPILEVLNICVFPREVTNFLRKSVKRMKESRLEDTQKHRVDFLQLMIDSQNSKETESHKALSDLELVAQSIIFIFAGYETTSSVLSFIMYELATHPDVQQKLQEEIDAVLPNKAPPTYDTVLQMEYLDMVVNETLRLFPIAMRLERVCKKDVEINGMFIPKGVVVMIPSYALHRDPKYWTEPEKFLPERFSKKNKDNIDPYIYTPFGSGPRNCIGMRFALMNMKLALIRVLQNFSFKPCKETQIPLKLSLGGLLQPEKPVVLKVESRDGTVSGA
# Procedure, shortened: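 P450-Glo CYP3A4 enzyme with proluciferin substrate was preincubated with DMSO-dissolved compounds for 10 min at room temperature. NADPH regeneration solution started a 1 h reaction. Detection reagent stopped it, and luminescence was read after 20 min.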
# Papain (Carica papaya) = Papain (Carica papaya) (UniProt P00784); assay: Primary qHTS assay for inhibitors of the protease papain (AID 1645873);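 also: papain turnover of Z-FR-AMC read as the AMC fluorescence gain over 10 min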; also: potency is read from the fitted curve at half-maximal effect
# Sequence of Papain (Carica papaya) (P00784 whole entry, looked up): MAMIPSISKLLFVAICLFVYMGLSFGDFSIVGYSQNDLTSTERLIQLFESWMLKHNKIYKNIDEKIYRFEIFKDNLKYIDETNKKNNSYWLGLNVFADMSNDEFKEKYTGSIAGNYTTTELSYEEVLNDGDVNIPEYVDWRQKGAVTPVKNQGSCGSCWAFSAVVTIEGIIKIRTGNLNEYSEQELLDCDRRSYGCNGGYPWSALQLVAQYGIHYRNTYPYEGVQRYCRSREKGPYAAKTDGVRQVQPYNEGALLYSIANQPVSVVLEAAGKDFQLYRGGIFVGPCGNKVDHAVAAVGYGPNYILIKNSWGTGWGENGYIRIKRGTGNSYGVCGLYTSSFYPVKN
# [4] = molecular target: Calcium and integrin-binding protein 1 (Homo sapiens) (UniProt Q99828); assay: Primary qHTS for Identification of Calcium Integrin Binding Protein 1 (CIB1) Competitor (AID 1508620);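 also: GST tagged CIB1 binding a fluorescein labelled alphaIIb integrin peptide tracer; top concentration of the series differs between compounds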
# Sequence of Calcium and integrin-binding protein 1 (Homo sapiens) (Q99828 whole entry, looked up): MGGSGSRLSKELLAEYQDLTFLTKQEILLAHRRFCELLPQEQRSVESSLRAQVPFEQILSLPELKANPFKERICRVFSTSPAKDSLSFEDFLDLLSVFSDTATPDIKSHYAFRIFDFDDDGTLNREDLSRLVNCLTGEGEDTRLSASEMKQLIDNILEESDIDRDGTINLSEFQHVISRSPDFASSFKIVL
# Procedure, shortened: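 Fluorescence polarization competition: CIB1-GST (1 uM final) preincubated with compound 15 min at room temperature, then FITC-labeled alphaIIb peptide (100 nM final) added for another 15 min. Polarization read at Ex 480/Em 540.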
# [5] = molecular target: Cytochrome P450 2C9 (Homo sapiens) (UniProt P11712); assay: Cytochrome P450 family 2 subfamily C member 9 (CYP2C9) small molecule antagonists: luciferase biochemical (cell-free) qHTS assay (AID 1645842; active = well fitted curve in the direction sought with a large enough effect in the repeat runs; an effect the other way counts as inactive or inconclusive; also: nearly all actives have a fitted effect of over 55% in size; also: potency is read from the fitted curve at half-maximal effect)
# Sequence of Cytochrome P450 2C9 (Homo sapiens) (P11712 whole entry, looked up): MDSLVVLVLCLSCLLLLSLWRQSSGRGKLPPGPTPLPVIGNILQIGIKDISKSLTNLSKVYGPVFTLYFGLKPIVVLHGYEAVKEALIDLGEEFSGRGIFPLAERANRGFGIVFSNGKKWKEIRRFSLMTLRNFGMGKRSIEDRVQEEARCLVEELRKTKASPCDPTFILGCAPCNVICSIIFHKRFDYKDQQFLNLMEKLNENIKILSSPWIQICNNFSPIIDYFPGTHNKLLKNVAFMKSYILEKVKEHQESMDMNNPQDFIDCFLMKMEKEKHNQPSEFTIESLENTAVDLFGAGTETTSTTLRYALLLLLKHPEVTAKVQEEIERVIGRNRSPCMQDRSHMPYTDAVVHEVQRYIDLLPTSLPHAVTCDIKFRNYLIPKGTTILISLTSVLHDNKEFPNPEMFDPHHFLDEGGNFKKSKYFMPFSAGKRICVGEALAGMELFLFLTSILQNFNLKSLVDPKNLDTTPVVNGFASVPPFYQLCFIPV
# Procedure, shortened: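 Luminescence, after 20 min with luciferin detection reagent, reflected CYP2C9 turnover during a 1 h NADPH-driven reaction at 37C. Enzyme-substrate mix contained 0.4% bovine serum albumin and was preincubated with compound 10 min at room temperature.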
# [6] = A High-Content qHTS Against Drug Library for the Identification of Small Molecules that Inhibit DYT1 Early Onset Primary Dystonia-Associated Cell Pathology (AID 1645839; calls by dose curve; also: series mostly up to about 46 µM)
# Procedure, shortened: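 Readout: %pathology, the punctate EGFP-TorsinA distribution from imaging, as the primary channel and cell count as the toxicity counterscreen. HEK293 Flp-In cells expressing delE TorsinA were induced with tetracycline and treated with compound for 48 h.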
smiles,measurement,setting,value
CC(=O)NC[C@H]1CN(c2ccc(N3CCOCC3)c(F)c2)C(=O)O1,Potency,[1],inactive
same,Potency,[2],inactive
same,outcome,[3],inactive
same,Potency,Papain (Carica papaya),inactive
Nc1nc(N)c(N=O)c(OCC2CCCCC2)n1,Potency,[4],inactive
same,Potency,[2],inactive
same,Potency,[5],inactive
O=C(NCCO[N+](=O)[O-])c1cccnc1,Potency,[4],inactive
same,Potency,[6],inactive
same,Potency,[2],inactive
same,Potency,[5],inactive
NC(=NCc1ccccc1)NC(=O)c1nc(Cl)c(N)nc1N,Potency,[4],inactive
same,Potency,[1],inactive
same,Potency,[2],5.35 µM (active)
same,Potency,[5],inactive
same,Potency,Papain (Carica papaya),31.6 µM (active)
Cc1ccc(S(=O)(=O)NC(=O)NN2CC3CCCC3C2)cc1 (stereo unspecified),Potency,[4],inactive
same,Potency,[6],inactive
same,Potency,[2],inactive
same,Potency,[5],inactive
COc1ccccc1N1CCN(CCN(C(=O)C2CCCCC2)c2ccccn2)CC1,Potency,[4],inactive
same,Potency,[1],inactive
same,Potency,Papain (Carica papaya),inactive
O=C1c2c(O)cc(O)cc2OC(c2ccc(O)c(O)c2)C1O (stereo unspecified),Potency,[4],inactive
same,Potency,Papain (Carica papaya),inactive
CC1(C)C(=O)N(CCN2CCC(C(=O)c3ccc(F)cc3)CC2)c2ccccc21,Potency,[4],inactive
same,Potency,Papain (Carica papaya),inactive
CN(C)CCCC1(c2ccc(F)cc2)OCc2cc(C#N)ccc21 (stereo unspecified),Potency,[4],inactive
same,Potency,[1],inactive
same,Potency,Papain (Carica papaya),inactive
CCOC(=O)C1=C(O)C(=O)N(Cc2ccccc2)C1,Potency,[4],inactive
same,Potency,[1],inactive
same,Potency,Papain (Carica papaya),inactive
CS(=O)(=O)OCCCCOS(C)(=O)=O,Potency,[4],inactive
same,Potency,[6],inactive
same,Potency,[2],inactive
same,outcome,[3],inactive
same,Potency,[5],inactive
O=C1c2ccccc2-c2n[nH]c3cccc1c23,Potency,[4],inactive
same,Potency,[1],inactive
same,Potency,Papain (Carica papaya),inactive
C[C@@H](c1ncncc1F)[C@](O)(Cn1cncn1)c1ccc(F)cc1F,Potency,[4],inactive
same,Potency,[1],inactive
same,Potency,[2],inactive
same,Potency,Papain (Carica papaya),inactive
O=Nc1c(-c2c(O)[nH]c3cc(Br)ccc23)[nH]c2ccccc12,Potency,[4],inactive
same,Potency,[2],21.3 µM (active)
same,Potency,Papain (Carica papaya),inactive
Clc1ccc(C(Cn2ccnc2)OCc2ccsc2Cl)c(Cl)c1 (stereo unspecified),Potency,[4],inactive
same,Potency,[2],0.692 µM (active)
same,Potency,[5],0.0692 µM (active)
CCOC(=O)C(C)Oc1cccc2c(=O)n(CC(=O)Nc3ccc4c(c3)OCCO4)ccc12 (stereo unspecified),Potency,[4],inactive
same,Potency,[1],inactive
same,Potency,Papain (Carica papaya),inactive
C[C@@H](N)C1CCC(C(=O)Nc2ccncc2)CC1 (stereo partly specified),Potency,[4],inactive
same,Potency,[1],inactive
same,Potency,Papain (Carica papaya),inactive
Cc1cc(Cl)ccc1OCCCC(=O)NO,Potency,[4],inactive
same,Potency,[1],inactive
same,Potency,Papain (Carica papaya),inactive
COc1c2occc2cc2ccc(=O)oc12,Potency,[4],inactive
same,Potency,[6],inactive
same,Potency,[5],3.89 µM (active)
Nc1nc(OCc2ccccc2)c2[nH]cnc2n1,Potency,[4],inactive
same,Potency,[1],inactive
same,Potency,Papain (Carica papaya),inactive
